Test results from publication PMC6212790, “How bacterial xenogeneic silencer rok distinguishes foreign from self DNA in its resident genome”.
The full ranking holds about 33,000 sequences; the median of “e-score” is about -0.037, and the highest 2% start at about 0.34. The sample as a whole holds a higher share of the highest values than the screen did.

target: T1, GST-Rok (full length) (Bacillus subtilis subsp. subtilis str. …, UniProt O34857 1-191); test: protein binding microarray; Rok is a gene silencer of Bacillus subtilis; high values mean tight binding; details: protein: recombinant; tags: GST (pTH5325, pDEST15-Magic modified); dsDNA, one strand shown
T1 sequence: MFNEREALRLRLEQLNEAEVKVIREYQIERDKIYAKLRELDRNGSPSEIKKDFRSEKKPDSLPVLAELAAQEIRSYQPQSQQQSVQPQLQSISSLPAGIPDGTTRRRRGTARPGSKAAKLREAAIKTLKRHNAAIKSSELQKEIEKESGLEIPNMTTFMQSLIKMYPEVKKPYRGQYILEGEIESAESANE
Outline: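 Each has a 25-mer constant primer and a 35-mer variable part from a de Bruijn sequence of order 10, covering every non-palindromic 8-mer at least 32 times (palindromic 16). Preference for each 8-mer is given as a rank-based, unitless enrichment score (E-score). Its range runs from 0.5 (most favored) to −0.5 (most disfavored).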

Sequence | binding signal
ACATGCCA | 0.0568 E-score
AACATCAA | 0.0614 E-score
CTTACTAC | 0.169 E-score
CCTAGTAA | 0.256 E-score
GATGGACC | -0.171 E-score
ACGTATAC | 0.232 E-score
ATAAAATA | 0.426 E-score
GAATTTAA | 0.0678 E-score
CTAGTAAC | 0.303 E-score
ACCTAGAA | 0.109 E-score
AACTAGTA | 0.471 E-score
AAGTCTGA | -0.121 E-score
CTTACTAA | 0.222 E-score
GCTATATA | 0.389 E-score
CTTAAGTA | 0.281 E-score
TAAAACAA | 0.203 E-score
AACTTAAG | 0.0622 E-score
ACTAGACC | -0.00464 E-score
AAACTAAG | 0.345 E-score
GAAATGCA | -0.095 E-score
AACTAGAC | 0.103 E-score
AGTAGACA | 0.0413 E-score
AGGTAGGC | -0.115 E-score
ACCTACCG | 0.169 E-score
CTGGCAGA | -0.0653 E-score

Sequence | binding signal
AATCTATG | 0.174 E-score
TACAAACA | 0.369 E-score
GTATAATA | 0.407 E-score
GATCAATA | 0.157 E-score
CTAATTAG | 0.375 E-score
GCATGGAA | -0.193 E-score
CTAAATTA | 0.252 E-score
ACCTACAT | 0.271 E-score
ACCTAGAC | 0.0548 E-score
CTACAACC | 0.119 E-score
AACTAGAA | 0.395 E-score
CAAGTTAA | 0.0371 E-score
ATAACTAT | 0.407 E-score
ACTTACTA | 0.306 E-score
ATAAATTA | 0.347 E-score
ACTTGTAA | 0.168 E-score
CGTTCCTC | -0.0344 E-score
GCACTACC | -0.000872 E-score
CTAACTAC | 0.397 E-score
CAATTTAA | 0.152 E-score
CTTATTTA | 0.148 E-score
TATCAATA | 0.343 E-score
CTAGATGA | 0.0637 E-score
GAATGGGA | -0.15 E-score
CCGTTTTA | 0.0815 E-score

Sequence | binding signal
CGTTACTA | 0.34 E-score
ATATAGAG | 0.208 E-score
GATATGTA | 0.296 E-score
CACGCTTA | -0.0251 E-score
AATATAAT | 0.228 E-score
TATACAGA | 0.342 E-score
ACCTTGGA | -0.145 E-score
AAGTAGAA | 0.305 E-score
AAGTTGAT | 0.0883 E-score
ATTATAGG | 0.285 E-score
TAATACGA | 0.377 E-score
AAAATACG | 0.303 E-score
ACAGGAGT | 0.0409 E-score
ATGATAGC | 0.179 E-score
AGGAATTC | -0.159 E-score
ATCTAATC | 0.351 E-score
AAAATAGA | 0.325 E-score
AACGTTAC | -0.0148 E-score
ACGGTAAA | 0.349 E-score
AGTAATAT | 0.402 E-score
CGCAAGCC | -0.112 E-score
CTAGTTCC | 0.188 E-score
ACCTACCA | 0.248 E-score
CCTCTTGA | -0.196 E-score
GAATAGGC | -0.173 E-score

Sequence | binding signal
AATAGATA | 0.262 E-score
GGTAGTAA | 0.335 E-score
AGTACTTA | 0.349 E-score
AGACTACT | 0.209 E-score
ATCAATGA | 0.0966 E-score
TACATATA | 0.347 E-score
CATTAATA | 0.171 E-score
CAGATATA | 0.165 E-score
ACTAGTGA | 0.172 E-score
GCGCTTCA | -0.0884 E-score
AGATATAA | 0.183 E-score
CGTAAGGC | -0.174 E-score
AGTAGAAC | 0.267 E-score
ACTACCAC | 0.347 E-score
ATGCAAAA | 0.086 E-score
CCTATATA | 0.123 E-score
CGAAACCA | -0.108 E-score
ACAGTACG | 0.142 E-score
AGAGGACT | -0.176 E-score
CGTACTGC | 0.0418 E-score
CATTTGCG | -0.059 E-score
ACAGATAT | 0.153 E-score
GAATTCCA | 0.0902 E-score
CCTACCAC | 0.224 E-score
AGTCAATA | 0.322 E-score

Sequence | binding signal
CATAATTC | 0.126 E-score
GAGTTTGA | -0.199 E-score
CAAGCGTA | -0.175 E-score
ATATATCG | 0.381 E-score
CATATACC | 0.259 E-score
GTTCTACA | 0.265 E-score
CGTAGTCC | -0.0635 E-score
AATTGGTC | 0.0556 E-score
CGACAGCG | -0.036 E-score
AAATGATT | -0.0952 E-score
ATCGTTTC | 0.14 E-score
AATCTACT | 0.432 E-score
AGTAGCTC | 0.0983 E-score
ATCTAATG | 0.241 E-score
GTAATATA | 0.391 E-score
CCATATAC | 0.251 E-score
TAAAAATA | 0.369 E-score
CGAACTGC | -0.11 E-score
CAGACGAA | -0.0357 E-score
AAGTACAG | 0.272 E-score
CTGTCTAA | -0.0397 E-score
AGATTAAG | 0.135 E-score
CGCAATAA | 0.185 E-score
CTTAACTA | 0.313 E-score
GTCCGTCA | -0.0558 E-score

Sequence | binding signal
CGGAGCCG | -0.191 E-score
GTAGTTAA | 0.431 E-score
AACGACAG | 0.0268 E-score
TACTAATA | 0.346 E-score
GTTTAGTA | 0.272 E-score
CACTATTA | 0.268 E-score
GCGATAAA | 0.182 E-score
TAGAACTA | 0.406 E-score
GTAGTATA | 0.423 E-score
AAACTAGT | 0.459 E-score
CCTCTAAC | -0.0188 E-score
CATCTTAG | 0.118 E-score
CGGCAACA | -0.0449 E-score
GAAGTTGC | 0.0518 E-score
GCAATTTA | 0.279 E-score
ATTTAGTA | 0.363 E-score
ATGTAGTC | 0.162 E-score
ACCACAAG | -0.065 E-score
GATACATC | 0.186 E-score
ACCTACTG | 0.295 E-score
AGCTCCAG | -0.0852 E-score
GCAGACGC | -0.181 E-score
ACTTACAA | 0.176 E-score
ATAGTAGC | 0.315 E-score
ATCTAGCA | 0.339 E-score

Sequence | binding signal
CACTGACA | -0.161 E-score
TGTACTAA | 0.0689 E-score
AGTACGCA | 0.194 E-score
ATTACTAG | 0.398 E-score
GAAATAAA | 0.221 E-score
GTGTATTA | 0.205 E-score
ATGTAGAG | 0.199 E-score
GTTATTCA | 0.0398 E-score
AAATGTAG | 0.297 E-score
GAAAACTC | -0.114 E-score
CTCTATTA | 0.0982 E-score
CCGTACCG | -0.185 E-score
AACTTCTA | 0.296 E-score
AGTATCTG | 0.189 E-score
CAAAAAAC | 0.0394 E-score
AGAGACCT | -0.154 E-score
TGTAGAAA | 0.396 E-score
AACTACTC | 0.381 E-score
AACAGTAG | 0.354 E-score
CTACATGC | 0.308 E-score
TTGGTAAA | 0.217 E-score
ATATTATC | 0.319 E-score
CACGTCAA | 0.00857 E-score
TACGTATA | 0.35 E-score
CTAACTAA | 0.29 E-score

Sequence | binding signal
AAATTCTC | 0.0375 E-score
ATGATATG | 0.172 E-score
AAGGTAGC | 0.133 E-score
GCTAGTAC | 0.181 E-score
GAATCTAC | 0.425 E-score
GTATACAA | 0.308 E-score
AGTAACTC | 0.0592 E-score
AGTAGATG | 0.283 E-score
AATTCCGT | -0.114 E-score
GATAGATC | 0.273 E-score
CTAAACGA | -0.072 E-score
CACTACTC | 0.00906 E-score
CTACATGA | 0.347 E-score
ACCTTCAG | -0.119 E-score
AGACTATC | 0.0106 E-score
CTATCTAC | 0.433 E-score
CTATACAC | 0.216 E-score
ATTTACTA | 0.459 E-score
ATAGTAAC | 0.366 E-score
AATACTAA | 0.37 E-score
CGCGACAG | 0.0354 E-score
CTTATTGA | -0.157 E-score
GAGATTGA | 0.0297 E-score
GGACTCTA | -0.165 E-score
ACCGGCAG | -0.0541 E-score

Sequence | binding signal
GCTAGAAA | 0.37 E-score
GAATAGTA | 0.285 E-score
CAAACTAG | 0.329 E-score
GGTTTCTA | 0.334 E-score
CGACGTAC | -0.0209 E-score
GAACTGAA | -0.118 E-score
ACATATAC | 0.289 E-score
CAAAACTC | 0.0709 E-score
AATACATA | 0.373 E-score
ATCTCTAA | 0.0544 E-score
CCATATTA | 0.165 E-score
ATAAAATG | 0.203 E-score
GCTACTAA | 0.199 E-score
AGAATGTA | 0.201 E-score
GCATGTAC | 0.0911 E-score
CCTAGCTA | 0.107 E-score
CAGATTAG | 0.083 E-score
TAAATTTA | 0.361 E-score
TAATTCAA | 0.105 E-score
AGCAGCAG | -0.124 E-score
CATCTATA | 0.199 E-score
GGTAGAAA | 0.472 E-score
CACATCGC | -0.127 E-score
GGGTAAAA | 0.184 E-score
